According to PubChem BioAssay (NCATS):
Inconclusive results are not listed. Values without a mark were called inactive. Calls come from the whole dose curve; as a rule, active = well fitted inhibition curve with a large enough effect; inconclusive = small, poorly fitted or top-dose-only effect; inactive = flat fitted curve, though single readings scatter.

Assay: Drug repurposing screens with cells derived from glioblastoma tumor samples (AID 1345199); note: nearly all actives have a fitted effect of over 40% in size
Details: GBM patient neurospheres viability, ATP luminescence, 48 h; at 45.9 µM (top of the series); tumour line B
In short: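 Primary testing used CD133+ neurospheres from four GBM patients, seven concentrations, 48 h exposure and ATP-based viability; confirmation added three slower-growing patient lines.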
% is set by controls: 0 for no effect and ±100 for the full control effect.

Row | Compound | activity, negative = cell killing
1 | O=C1OC2(c3ccccc31)c1cc(I)c(O)c(I)c1Oc1c2cc(I)c(O)c1I | -23.6%
2 | OC(CCCN1CCCCC1)(c1ccccc1)c1ccccc1 | 9.15%
3 | CCCC(=O)O[C@]1(C(=O)COC(=O)CC)CC[C@H]2[C@@H]3CCC4=CC(=O)CC[C@]4(C)[C@H]3[C@@H](O)C[C@@]21C | -1.31%
4 | CCN1CCN(C(=O)N[C@@H](C(=O)N[C@@H]2C(=O)N3[C@@H]2SC(C)(C)[C@H]3C(=O)O)c2ccccc2)C(=O)C1=O | -6.11%
5 | O=C(O)c1ccccc1Nc1cc(Cl)ccc1C(=O)O | -6.14%
6 | CCO[C@H](Cc1ccc(OCCc2ccc(OS(C)(=O)=O)cc2)cc1)C(=O)O | -8.78%

Same assay, conditions: GBM patient neurospheres viability, ATP luminescence, 48 h; at 45.9 µM (top of the series); tumour line D

Row | Compound | activity, negative = cell killing
7 | Nc1nnnn1-c1ccccc1 | -15.7%
8 | O=C(O)Cc1ccc(OCCNC[C@H](O)c2ccccc2)cc1 | 5.34%
9 | CO[C@@]1(NC(=O)CSC[C@@H](N)C(=O)O)C(=O)N2C(C(=O)O)=C(CSc3nnnn3C)CS[C@@H]21 | -19.7%
10 | CCOC(=O)OCC/C(SC(=O)OCC)=C(\C)N(C=O)Cc1cnc(C)nc1N | -10.3%
11 | CCCc1c2oc(C(=O)O)cc(=O)c2cc2c(=O)cc(C(=O)O)n(CC)c12 | -8.4%
12 | C[C@H]1NCc2cc(-c3ccc4c(=O)c(C(=O)O)cn(C5CC5)c4c3OC(F)F)ccc21 | 27.3%
13 | CN1C(=O)CC(C)(c2ccccc2)C1=O (centres undefined) | 0.352%
14 | CC(=O)OCC(=O)[C@@]1(O)CCC2C3CCC4=CC(=O)CC[C@]4(C)C3[C@@H](O)C[C@@]21C (some centres undefined) | -11.4%
15 | CC(NN)c1ccccc1 (centres undefined) | -5.52%
16 | CN1CCCN=C1/C=C/c1cccs1 | -9.69%
17 | OCCc1ccccc1 | -5.39%
18 | CN=C(N)NC(=O)Nc1c(C)cccc1C | -0.753%
19 | CC(=O)Nc1c(I)c(NC(C)=O)c(I)c(C(=O)O)c1I | -9.58%
20 | CN(C)C(=O)CNC(=O)Cc1ccccc1 | -2.49%
21 | Cc1cccc(C)c1NC(=O)c1cc(S(N)(=O)=O)c(Cl)cc1O | -8.64%
22 | Cc1ccc(/C=N/n2c(-c3ccccc3)csc2=S)cc1 | -6.23%
23 | CSc1ccc(/C=C2/C(C)=C(CC(=O)O)c3cc(F)ccc32)cc1 | -11.2%
24 | CN(C(=O)C(Cl)Cl)c1ccc(OC(=O)c2ccco2)cc1 | -16.9%
25 | O=C(O)c1[nH]n(-c2ccc(S(=O)(=O)O)cc2)c(=O)c1N=Nc1ccc(S(=O)(=O)O)cc1 | -22.4%
26 | O=C(O)CNC(=O)CNC(=O)CNC(=O)CSC(=O)c1ccccc1 | -4.9%
27 | Cc1ccccc1C(=O)N1CC/C(=N\OS(=O)(=O)O)c2ccc(Cl)cc21 | -7.25%
28 | OCCCc1ccccc1 | -9.24%
29 | O=C(CCCCC(=O)Nc1c(I)cc(I)c(C(=O)O)c1I)Nc1c(I)cc(I)c(C(=O)O)c1I | -19.2%
30 | OC(CCCN1CCCCC1)(c1ccccc1)c1ccccc1 | -27.2%
31 | CCCC(=O)O[C@]1(C(=O)COC(=O)CC)CC[C@H]2[C@@H]3CCC4=CC(=O)CC[C@]4(C)[C@H]3[C@@H](O)C[C@@]21C | -7.61%
32 | CCN1CCN(C(=O)N[C@@H](C(=O)N[C@@H]2C(=O)N3[C@@H]2SC(C)(C)[C@H]3C(=O)O)c2ccccc2)C(=O)C1=O | -1.23%
33 | O=C(O)c1ccccc1Nc1cc(Cl)ccc1C(=O)O | -11.1%
34 | CCO[C@H](Cc1ccc(OCCc2ccc(OS(C)(=O)=O)cc2)cc1)C(=O)O | -11.2%
